High-throughput results from PubChem BioAssay.
HUVEC tox TNFa – toxic to HUVEC cells under TNF alpha stimulation; HUVEC TNFalpha-stimulated, Hoechst cell count, imaging; 93,000 tested, 0.17% active; cell count reduction, % at 2 µM; AID 848;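 active means cell count reduction exceeding the screen mean by over 5 SD, scaled to untreated wells per plate, cut at about 78% in these data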;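 further: cells counted after 24 h of TNF alpha exposure following the 1 h pretreatment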
S1P2 agonist – S1P2 (human) receptor agonism; activation, % at 4.5 µM; AID 729; S1P2-expressing cell line, agonist reporter read-out; 97,000 tested, 0.46% active; in the data active means activation above about 16%;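 further: 0% = vehicle low control and 100% = maximal reference agonist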
Target sequence (O95136 whole entry, looked up): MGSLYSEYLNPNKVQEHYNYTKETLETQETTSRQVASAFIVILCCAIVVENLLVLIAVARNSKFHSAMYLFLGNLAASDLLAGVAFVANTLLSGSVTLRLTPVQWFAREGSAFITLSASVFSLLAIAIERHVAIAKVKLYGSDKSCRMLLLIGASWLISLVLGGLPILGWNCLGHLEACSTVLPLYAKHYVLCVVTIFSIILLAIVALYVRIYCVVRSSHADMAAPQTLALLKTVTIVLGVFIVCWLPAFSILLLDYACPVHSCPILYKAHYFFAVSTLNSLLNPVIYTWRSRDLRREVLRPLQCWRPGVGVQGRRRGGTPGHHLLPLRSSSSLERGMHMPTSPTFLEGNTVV
E-sel TNF inh – TNF alpha driven E-selectin expression inhibition | HUVEC TNFa-induced E-selectin immunofluorescence, high content | inhibition, % at 2 µM | 120,000 tested, 0.71% active | AID 1246;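 active means inhibition above the batch mean plus 3 SD, and confirmed as a hit on visual image review, cut at about 43% in these data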;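 further: 0% = TNF-stimulated DMSO wells and 100% = unstimulated control wells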
VCAM1 TNFa inh – reduces TNF alpha induced VCAM1 expression in HUVEC. HUVEC TNFa-induced VCAM-1 immunofluorescence, high-content imaging. inhibition, % at 2 µM. 95,000 tested, 0.48% active. AID 802;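 active means inhibition above the batch mean plus 3 SD, with images confirmed as a hit by eye, cut at about 37% in these data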;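 further: 0% = TNF-stimulated DMSO wells and 100% = unstimulated control wells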
S1P2 antag – antagonists of human S1P2 receptor; O95136; cell-based S1P2 antagonist assay, inhibition at 5 uM; inhibition, % at 5 µM; 97,000 tested, 0.21% active; AID 736; in the data active means inhibition above about 45%;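 further: CRE beta-lactamase reporter cells expressing human S1P2 stimulated with S1P; 0% = agonist at EC80 alone and 100% = agonist plus reference antagonist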
F-actin modifier – modifiers of cytoskeleton assembly; 91,000 tested, 0.18% active; inhibition, % at 2 µM; HUVEC TNFa F-actin phalloidin imaging, high content;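 active means inhibition above the batch mean plus 3 SD and confirmed as a hit by visual image inspection, cut at about 30% in these data, passing the limit was not always enough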
Active calls of the source: *; . = no result given. Only some compounds are listed: those with a hit (about 1.6% of all), similar ones and a draw of the others.

SMILES | HUVEC tox TNFa | S1P2 agonist | E-sel TNF inh | VCAM1 TNFa inh | S1P2 antag | F-actin modifier
CN(c1ccc(C(=O)NCC2CCCO2)cc1)S(C)(=O)=O (stereo unspecified) | -13.3 | -2.8 | 64.6* | 12.3 | -32.0 | 13.2
CCOC(=O)N1CCc2c(sc3c2c(=O)n(Cc2ccccc2)c(=O)n3Cc2ccccc2F)C1 | . | . | -16.3 | . | . | .
CCN(CC(=O)NCc1ccccn1)S(=O)(=O)c1ccc(Cl)cc1 | 78.6* | 0.2 | -1.9 | 16.6 | 24.2 | 6.4
COc1ccc(CCNC(=O)c2c(O)c3c([nH]c2=O)CCCC3)cc1OC | 3.5 | -2.6 | . | -2.6 | 5.3 | 35.8
Cc1cc(C)c(Nc2cc(S(=O)(=O)O)c(N)c3c2C(=O)c2ccccc2C3=O)c(C)c1 | . | . | 24.0 | . | . | .
Cn1c(-c2ccc[nH]c2=O)nc2cc(Cl)ccc21 | 14.3 | -1.6 | 16.6 | -3.8 | 14.3 | -36.7
Cc1nc2sc3c(NCc4ccco4)ncnc3c2c2c1COC(C)(C)C2 | -4.9 | 26.5* | -28.4 | -9.5 | -34.1 | 6.0
COc1ccc(S(=O)(=O)Nc2ccc(C)cc2)cc1N(C)S(=O)(=O)c1ccc(Cl)cc1 | 6.9 | -7.4 | 100.0* | -3.3 | 25.5 | -7.7
Cc1ccc(N(CN2CCCC2=O)C(=O)c2ccc(OC(C)C)cc2)cc1 | 79.4* | -6.6 | 1.6 | 62.2 | 18.4 | -10.5
Cc1ccc2cc(CCNC(=O)C(C)(C)C)c(=O)[nH]c2c1 | . | . | -0.7 | . | . | .
COC(=O)c1cc2sc(Cl)cc2n1CC(=O)Nc1ccc(OC)c(OC)c1OC | -5.6 | -2.2 | . | 0.1 | -17.7 | -3.7
